# Test results published in PubChem BioAssay AID493240 (Broad Institute, 2011).
# Hit rate of the full screen: of about 1,300 compounds, about 270 (21%) were called active. Only a sample is shown. Results with a measured potency or affinity are listed apart. A number with no mark means an inactive call. No rule for the calls is given here.
# Assay: SK-MEL-5 parental cell viability loss, dose response, orthogonal assay for MITF inhibitor project, CellTiter-Glo, cherry-picked, set 3 (AID 493240)
# Settings: SK-MEL-5 viability, ATP luminescence (CellTiter-Glo), 24 h; series mostly up to 35 µM; activity change, negative = viability loss: at the top concentration
row,SMILES,"activity change, negative = viability loss"
1,O=[N+]([O-])c1cc(S(=O)(=O)N2CCCCCC2)ccc1F,-40.5%
2,O=C(N/N=C/c1cc(Cl)ccc1O)c1ccncc1,-18%
3,O=C(COC(=O)c1ccc[nH]c1=O)Nc1ccc(N2CCCCC2)cc1,-0.334%
4,CN=c1scc(-c2ccccc2F)n1/N=C/c1ccc[nH]1,-39.1%
5,Cc1ccc(COc2ccc(C)nc2[N+](=O)[O-])cc1,9.27%
6,O=C(Cn1ncc(Cl)c(Cl)c1=O)Nc1ccc2c(c1)OCO2,-31.9%
7,O=[N+]([O-])c1cccc(/C=N/Nc2ncc(Br)cn2)c1,15.2%
8,O=C(c1ccc(S(=O)(=O)Cc2ccccc2Cl)c([N+](=O)[O-])c1)N1CCN(c2ccccn2)CC1,-6.1%
9,CC(C)C(=O)NC(c1ccco1)c1ccc2cccnc2c1O (centres undefined),-29%
10,COc1cc(SC)ccc1C(=O)Nc1ncc(C)s1,-21.3%
11,COc1cc(SC)ccc1C(=O)Nc1ccc(Br)cn1,-19.1%
12,COc1cc2c(cc1O)C(SC)=NC(C)(C)C2,-14%
13,O=[N+]([O-])c1ccccc1OCCCOc1cccc2cccnc12,-2.19%
14,O=[N+]([O-])c1cc(CN2CCN(c3ccccc3)CC2)c(O)c2ncccc12,-37.8%
15,CC(=O)Nc1ccc2c(c1)ncn2-c1ccccc1,-4.41%
16,CSCCNC(=O)c1ccc2nc(Cc3ccccc3F)oc2c1,-0.854%
17,N#C/C(=C\c1ccc(OCc2ccc(C(=O)O)cc2)cc1)C(=O)N1CCOCC1,-22.2%
18,Cc1ccc(-c2cc3onc(-c4ccccc4)c3c(=O)n2C)cc1,-21.7%
19,CN(Cc1ccccc1)C1=CC(=[N+]2CCCC2)CC(C)(C)C1,-27%
20,N/C(=N\OC(=O)c1cccc(F)c1)c1cccc([N+](=O)[O-])c1,10.3%
21,COc1ccc(C(=O)NCC(=O)c2ccccc2)cc1,-8.5%
22,O=C(N/N=C/C=C/c1ccccc1)c1ccccn1,0.498%
23,COc1cc2c(cc1OC)C(SC)=NC1(CCCC1)C2,-16.4%

row,SMILES,"activity change, negative = viability loss"
1,O=C(c1ccccc1)c1cc(Cl)ccc1N1C(=O)C=CC1=O,-2.49%
2,COc1ccc(/C=N/Nc2cc(C)nc(-n3nc(C)cc3C)n2)c(OC)c1,-35.9%
3,CC(=O)Oc1c(C(=O)c2nnc(C)o2)c(=O)n(Cc2ccccc2)c2ccccc12,7.5%
4,Cc1ccc2nc(NC(=O)CCCC(=O)O)sc2c1,-17.3%
5,CN(C)CCCN(C(=O)c1ccc(Cl)s1)c1nc2cc3c(cc2s1)OCO3,-22.2%
6,Cc1c(C#N)c(NC(=O)CCl)n(Cc2ccc(F)cc2)c1C,-24.8%
7,COc1ccccc1OCC(=O)N/N=C/C=C/c1ccc([N+](=O)[O-])o1,-12.1%
8,CCOc1ccccc1NC(=O)C(=O)N/N=C/c1cc(Br)ccc1O,-7.65%
9,CC(C)(C)C(=O)Nc1cc2nn(-c3ccccc3)nc2cc1Cl,-22%
10,CCOc1ccc2nc(NC3=NC(c4ccc(OC)cc4)CC(=O)N3)nc(C)c2c1 (centres undefined),-27.7%
11,Cc1ccc(C(=O)c2cccc(N)c2)cc1C,-8.05%
12,Cc1nc2ccccn2c1C(=O)N/N=C/c1ccc([N+](=O)[O-])o1,-28.7%
13,CC1=NC(=O)C(N=Nc2cccc(C(=O)O)c2)N1c1ccccc1 (centres undefined),7.48%
14,CC(Oc1ccc(F)cc1)C(=O)Nc1nc(-c2ccccn2)cs1 (centres undefined),-22%
15,O=C(CCNc1ccccc1)c1ccc2c(c1)OCO2,5.44%
16,C=CCN1C(=O)S/C(=C\c2ccc(N3CCOCC3)cc2C)C1=O,-0.909%
17,Cc1ccc(C)c(C(=O)Cn2ncc(Cl)c(Cl)c2=O)c1,-43.1%
18,Cc1ccc(SCCC(=O)N2CCC(C)CC2)cc1,1.23%
19,CS(=O)(=O)N1CCN(c2nc3ccc(Cl)cc3s2)CC1,9.11%
20,O=C(Nc1ccc(F)cc1F)c1cc2ccccc2oc1=O,-5.22%
21,COc1ccc(CCC(=O)N2CCc3ccccc32)cc1,6.07%
22,CCOc1ccc(N(CC(=O)Nc2ccc(OC)cc2)S(C)(=O)=O)cc1,-3.78%
23,COc1ccc(C(=O)Nc2ccc3c(c2)OCCO3)cc1Br,-12.3%

row,SMILES,"activity change, negative = viability loss"
1,Cn1c(/C=C/c2ccc(Cl)cc2)nc2ccccc2c1=O,4.85%
2,COc1cccc(-c2csc3ncnc(Sc4nnnn4C)c23)c1,-9.59%
3,Cn1c(/C(C#N)=C/c2ccc(-c3ccc(S(N)(=O)=O)cc3)o2)nc2ccccc21,7.65%
4,CC1CCCCC1NC(=O)/C(C#N)=C/c1ccccc1F (centres undefined),-20.1%
5,O=C1c2cc([N+](=O)[O-])cc3cc([N+](=O)[O-])cc(c23)C(=O)N1c1ccccn1,-23.9%
6,N#C/C(=C\c1cccs1)C(=O)NCC1CCCO1 (centres undefined),-8.83%
7,N/C(=N\OC(=O)c1ccc([N+](=O)[O-])cc1)c1ccc(Br)cc1,-4.62%
8,CC(C)N=c1c([N+](=O)[O-])nn(C)n1O,2.47%
9,CCN1CCc2c(sc(NC(=O)c3ccc(S(=O)(=O)N4CCCC4)cc3)c2C(=O)NC)C1,-13.9%
10,COc1cccc(NC(=O)c2cc3ccccc3cc2OC)c1,-17.6%
11,O=C(N/N=C/C(Cl)=C\c1ccccc1)c1cccs1,-2.35%
12,CCOc1ccc(-c2ccc(SC)nn2)cc1,-49.8%
13,O=C(Nc1ccc(Cl)cc1)OCc1ccccn1,-16.8%
14,CC1CCN(c2nc3ccc(C(=O)O)cc3s2)CC1,4.93%
15,O=C(O)c1ccc(Nc2nc3c(s2)CCCC3)cc1,-4.85%
16,Cc1c(C=O)c2cc(OCc3ccccc3)ccc2n1C,-0.185%
17,Cn1c(=O)c([N+](=O)[O-])c(-n2ccnc2)c2ccccc21,-31%
18,NCCCNc1nc(N)c([N+](=O)[O-])c(NC2CCCCC2)n1,8.57%
19,N/C(=N\OC(=O)c1ccccc1Cl)c1cccc([N+](=O)[O-])c1,-1.4%
20,O=C(NC(=S)Nc1ccccn1)c1cccc([N+](=O)[O-])c1,-6.69%
21,Cc1ccc2c(COC(=O)c3n[nH]c4ccccc34)cc(=O)oc2c1,-13.2%
22,CC(C)(C)c1ccc(-c2noc(CCC(=O)NCc3ccco3)n2)cc1,14.1%
23,Cc1cc(-n2c(SCC(=O)NCCC3=CCCCC3)nc3n[nH]c(C)c3c2=N)ccc1Cl,-34.7%

row,SMILES,"activity change, negative = viability loss"
1,CC(/C=N/NC(=O)c1cc(-c2ccncc2)nc2ccccc12)=C\c1ccco1,-11.5%
2,COc1ccc(C)c2sc(N(CCN(C)C)C(=O)/C=C/c3cccs3)nc12,-21.3%
3,Cc1cccc2sc(N(CCCN(C)C)C(=O)c3nc4ccccc4s3)nc12,-6.33%
4,Cn1nc([N+](=O)[O-])nc1S(C)(=O)=O,-12.2%
5,COc1cccc(-c2nnc3n2N=C(C(C)(C)C)CS3)c1,-27.2%
6,COC(=O)[C@@H]1C[C@]2(OC(=O)c3ccccc3)C=CC(=O)C[C@@H]2N1C(=O)OCc1ccccc1,-41.7%
7,Cc1occc1C(=O)N/N=C/c1ccc(OCc2ccccc2)cc1,-5.87%
8,CC(=O)SC(C[N+](=O)[O-])c1cn(C(C)=O)c2ccccc12 (centres undefined),-40.4%
9,Cc1ccc(-c2cn3nc(C)c(C)nc3n2)cc1,-31.4%
10,O=C(Nc1ccc(-c2nc3ncccc3o2)cc1)c1ccc([N+](=O)[O-])o1,-4.62%
11,NC(=O)c1cc([N+](=O)[O-])ccc1NCc1ccc(N)cc1,3.12%
12,COc1ccc(-c2csc(Nc3ccccn3)n2)cc1OC,-13.8%
13,CC1CCN(C(=O)c2cc3ccccc3o2)CC1,-11.1%
14,c1ccc(-c2cn3nc4c(nc3n2)CCCC4)cc1,-35.1%
15,Cc1ccc(S(=O)(=O)CC(CN2CCCCC2)N2CCCCC2)cc1 (centres undefined),-2.19%
16,O=S(=O)(CC(CN1CCCCC1)N1CCCCC1)c1ccc2ccccc2c1 (centres undefined),-29.1%
17,O=C(Nc1ccccc1F)C(=O)Nc1cccc2ccccc12,-13.7%
18,c1ccc(-n2ncc3c(NCc4cccs4)ncnc32)cc1,-8.94%
19,COc1cccc(/C=N/Nc2ncnc3c2ncn3Cc2ccccc2)c1O,-8.13%
20,COc1cccc(C(=O)Nc2ccc3c(cc2=O)[C@@H](NC(C)=O)CCc2cc(OC)c(OC)c(OC)c2-3)c1,-14.7%
21,CCc1nc2oc3ccc(C)cc3c(=O)c2cc1C(=O)OC,-4.95%
22,O=C(COC(=O)c1ccc(F)c([N+](=O)[O-])c1)NC(=O)NCc1ccccc1,-12%
23,CCC(=O)Nc1cc(C(=O)OCC(=O)c2ccccc2Cl)ccc1C,-6.58%

row,SMILES,"activity change, negative = viability loss"
1,CNC(=O)COC(=O)c1ccccc1C(=O)c1ccc(Cl)c([N+](=O)[O-])c1,-28%
2,CCCNC(=O)COC(=O)c1ccccc1C(=O)c1ccc(Cl)c([N+](=O)[O-])c1,-47.9%
3,Cc1cc(C(=O)O/N=C(\N)c2ccncc2)ccc1[N+](=O)[O-],-0.835%
4,O=C(COC(=O)c1ccccc1C(=O)c1ccc(Cl)c([N+](=O)[O-])c1)NC1CC1,-33.4%
5,CC(=O)OCCNc1cc(Sc2nc3ccccc3[nH]2)c2nonc2c1[N+](=O)[O-],-20.1%
6,CNc1oc(/C=C/c2cccc(OC)c2)nc1C#N,7.1%
7,Cc1ccc2oc(Nc3nc(C)c(C)c(C)n3)nc2c1,-0.374%
8,Cc1ccc2nc(-c3cccnc3)oc2c1,-8.52%
9,CC(C)c1ccc(/C=N/Nc2ccc(C(=O)O)cc2)cc1,11.1%
10,O=C(NCc1csc(-c2cccs2)n1)C1CCC1,2.31%
11,CCOc1ccc2nc(NC(=O)Cc3cccs3)sc2c1,-1.45%
12,CC(C)S(=O)(=O)c1csc(C(=O)Nc2ccc(F)cc2)c1N,-19%
13,C=CCn1c(C)cc(C2=NNC(=NC(C)(C)C)SC2)c1C,-28.7%
14,C=CCN=C1NN=C(c2ccc3c(c2)OCCO3)CS1,-45.7%
15,O=C(NC1CC1)C1CCN(S(=O)(=O)c2ccc(Cl)c([N+](=O)[O-])c2)CC1,-1.24%
16,CC(C)CN=C(NS(=O)(=O)c1ccccc1)C(Cl)(Cl)Cl,-28.7%
17,O=C(CN1CCCCC1)Nc1scc2c1c(=O)oc1ccccc12,0.369%
18,CN1CCN(c2ccccc2NC(=O)c2ccc([N+](=O)[O-])o2)CC1,-4.86%
19,CC(C)C(=O)N1CCN(c2ccc(NC(=O)c3ccc([N+](=O)[O-])o3)cc2)CC1,-42.2%
20,CCN1CCN(/C=N/c2nc3c(s2)CCCC3)CC1,-8.69%
21,Oc1ccc(-c2nnc(SCC3CCCCC3)o2)cc1,-5.4%
22,CC(=NNC(=S)N1CCN(c2ccccn2)CC1)c1nccs1,-39.7%
